# GLA spleen mod = inhibits or activates alpha-galactosidase in human spleen homogenate; P06280; human spleen homogenate, 4MU-alpha-Gal fluorescence, 40 min; Potency, µM (series often up to 80 µM), usual class: inhibitors; 240,000 compounds, 0.008% hits
#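 Human spleen homogenate (1 ug) as enzyme source, 4-methylumbelliferyl-alpha-D-galactopyranoside 1 mM final, citrate/phosphate pH 5.0 with 0.01% Tween-20. Compounds 40 min at 37C, NaOH/glycine stop; fluorescence Ex 365/Em 440, Hill-fit AC50.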
# ALDH1A1 inh = blocks purified human ALDH1A1 activity. 220,000 compounds, 7.3% hits. Potency, µM (top dose mostly 75.3 µM), hits mostly inhibitors. Purified ALDH1A1, NADH fluorescence, propionaldehyde substrate; active = well fitted inhibition curve with a large enough effect, not every such curve was filed as active; inconclusive = small, poorly fitted or top-dose-only effect, or another doubt; inactive = no such curve, though single readings can be large or run the other way
# HPGD inh = blocks human HPGD enzyme activity | P15428 | purified HPGD, NADH fluorescence kinetic, PGE2 substrate | Potency, µM, usual class: inhibitors | 150,000 compounds, 4.3% hits | AID 894; active = well fitted inhibition curve with a large enough effect, not every such curve was filed as active; inconclusive = small, poorly fitted or top-dose-only effect, or another doubt; inactive = no such curve, though single readings can be large or run the other way
#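 20 nM HPGD preincubated 15 min at room temperature with compound in 50 mM Tris-HCl pH 8, 0.01% Tween 20. Started with 1 mM NAD+ and 30 uM prostaglandin E2; NADH fluorescence (360/450 nm) read 5 times over 30-s intervals, last minus first.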
# ALOX12 inhib = 12-hLO (ALOX12) enzyme inhibition; purified 12-hLO, xylenol orange hydroperoxide absorbance; 150,000 compounds, 0.12% hits; P18054; Potency, µM (doses to about 57.1 µM), most hits filed as inhibitors; AID 1452; also: nearly all actives have a fitted effect of over 55% in size
# Target sequence (P18054 whole entry, looked up): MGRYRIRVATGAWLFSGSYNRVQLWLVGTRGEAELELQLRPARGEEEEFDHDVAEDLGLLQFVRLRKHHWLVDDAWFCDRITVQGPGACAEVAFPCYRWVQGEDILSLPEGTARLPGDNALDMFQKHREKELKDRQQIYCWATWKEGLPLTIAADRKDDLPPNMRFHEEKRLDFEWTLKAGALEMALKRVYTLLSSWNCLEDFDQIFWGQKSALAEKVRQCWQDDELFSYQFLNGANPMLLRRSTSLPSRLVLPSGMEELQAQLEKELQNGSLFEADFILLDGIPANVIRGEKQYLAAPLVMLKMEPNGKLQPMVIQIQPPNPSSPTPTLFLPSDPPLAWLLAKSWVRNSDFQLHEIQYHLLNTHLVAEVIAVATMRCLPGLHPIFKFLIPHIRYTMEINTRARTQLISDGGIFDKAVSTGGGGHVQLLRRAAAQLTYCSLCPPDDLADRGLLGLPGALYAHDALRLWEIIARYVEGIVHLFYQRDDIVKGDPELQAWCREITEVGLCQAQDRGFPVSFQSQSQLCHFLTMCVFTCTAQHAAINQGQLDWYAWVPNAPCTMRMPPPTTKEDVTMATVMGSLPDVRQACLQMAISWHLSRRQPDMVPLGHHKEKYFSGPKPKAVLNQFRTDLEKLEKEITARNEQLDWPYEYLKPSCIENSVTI
#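 Xylenol orange chromogenic assay: hydroperoxide from 12hLO oxidises Fe(II), giving red-shifted Fe(III)-XO absorbance. Conditions: 150 nM enzyme, 40 uM arachidonic acid, 25 mM Hepes pH 7.0, 0.01% Triton X-100, 30 min, room temperature.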
# GLA inh pH 4.5 = alpha-galactosidase A (human) inhibition, pH 4.5 | activity change, negative = inhibition, % at 105 µM | purified enzyme, 4-MU-alpha-Gal fluorescence, pH 4.5 | 230,000 tested, under 10 active
# PNC assembly inh = inhibitors of perinucleolar compartment assembly | PC3M PTB-GFP, PNC prevalence imaging, 16 h; active compounds read low | 140,000 compounds, 3.1% hits | activity change (PNC), negative = inhibition, % at 10 µM;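 active = readout at or below -70, meaning at least 70% loss of cells showing the perinucleolar compartment, a nuclear body marking cancer cells; inconclusive = readout between -30 and a set limit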
#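 PC3M cells stably expressing PTB-GFP, 750–1000 cells/well, treated 16 h at 37 °C with compound (23 nl of library stock), in duplicate. After paraformaldehyde fixation and Hoechst stain, imaged at 20x; PNC prevalence scored by image analysis.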
# Numbers stand for hits; 0 = inactive; ? = inconclusive; - = no result given; [ ] = remark or other dose. Rows were chosen to be rich in hits. Some 10% of all compounds tested hit in one or more screens of this group. Unless noted, calls follow the shape of the dose curve; as a rule, active = well fitted curve in the direction sought with a large enough effect; inconclusive = small, poorly fitted or top-dose-only effect, or another doubt; inactive = no such curve, though single readings can be large; an effect the other way counts as inactive or inconclusive.
SMILES,GLA spleen mod,ALDH1A1 inh,HPGD inh,ALOX12 inhib,GLA inh pH 4.5,PNC assembly inh
CCOC(=O)NN1C(=O)c2ccccc2NC1c1ccc(N(C)C)cc1 (configuration not stated),0,18µM,0,0,0,0
O=C1c2ccccc2C(O)N1Cc1ccc2c(c1)OCO2 (configuration not stated),0,0,16µM,0,0,0
COc1cc(NC(=O)c2ccccc2)c(OC)cc1NC(=O)CN1CCN(c2ccccn2)CC1,0,15.8µM,0,0,0,0
CC1CCC2C(=O)N3C(CCC(C)[C@@H]3c3cccc(N4CCOCC4)c3)C(=O)N2C1c1cccc(N2CCOCC2)c1 (some centres not stated),0[17.5 µM],0[13.5 µM],-,-,-,-
O=Cc1cccc(OC(=O)c2ccc(Cl)cc2Cl)c1,0,0,15.8µM,0,0,0
Cc1nn(C)c(C)c1CCC(=O)O,0,0,-,-,0,-
CCSc1nnc(Cn2c(=O)sc3ccccc32)n1C,0,0,0,0,0,0
C/C(=N/NC(=O)CN1CCN(Cc2ccccc2)CC1)c1ccc([N+](=O)[O-])cc1,0,-,-,-,0,-
O=C1C2C3C=CC(C4CC34)C2C(=O)N1/N=C/c1ccc([N+](=O)[O-])o1 (configuration not stated),0,3.16µM,-,-,0,-
CCN(CC(=O)NCc1ccc(F)cc1)CC(=O)Nc1ccc(S(=O)(=O)N2CCCC2)cc1,0,11µM,-,-,0,-
COc1ccc(NC(=S)NNC(=O)c2cccs2)cc1,0,?,0,0,0,-84
CCOc1ccc(S(=O)(=O)c2c(C(=O)c3ccc(C)cc3)cnc3cc4c(cc23)OCCO4)cc1,0,?,?,0,0,0
O=C(c1ccccc1)c1ccc(O)cc1O,0,0,-,-,0,-
O=C(Nc1ccccc1C(=O)O)c1ccc(Cl)c(S(=O)(=O)N2CCOCC2)c1,0,?,0,0,0,0
Cc1ccc(C(=O)Nc2ncc(Cc3ccc(SC(F)F)cc3)s2)cc1,0,0,0,0,0,-82
COC(=O)CSc1nc(C)c2c(n1)CCCC2,0,0,-,-,0,-
CC(C)=CCC/C(C)=C/CO/N=C1/C[C@@H](O)[C@@H](O)[C@@H]2[C@@H]3C(=O)N(c4cccc(Oc5ccccc5)c4)C(=O)[C@H]3CC[C@@H]12,0[17.5 µM],0[13.5 µM],-,-,-,-
Cc1cc(/C=C2/NC(=O)NC2=O)c(C)n1-c1ccncc1,0,0,-,-,0,-
Cc1ccc(C(=O)NC(=S)Nc2ccccc2C(F)(F)F)cc1C,0,4.5µM,0,22µM,0,0
Cc1cc(C)c(-n2c(SCc3nc4ccccc4s3)n[nH]c2=O)c(C)c1,0,-,-,-,0,-
COCOc1ccc(OC)cc1C(=O)/C=C/c1ccc(OC)c(Br)c1,0,0,0,-,0,-
COc1ccc(NC(=O)c2cc3c(s2)CCC3)cc1S(=O)(=O)N1CCOCC1,0,0.56µM,0,0,0,0
Cc1cc(C(F)F)n2ncc(C(=O)NCc3ccc(F)cc3)c2n1,0,-,-,-,0,-
Cc1ccc(CN2C(=O)C3CCCN3c3ccc(S(=O)(=O)N4CCOCC4)cc32)cc1 (configuration not stated),0,14µM,0,0,0,0
O=C(CN1CCOCC1)NC1CC2CCC1C2 (configuration not stated),0,25µM,0,0,0,?
Cc1cc(Cl)ccc1NC(=O)CCC(=O)O,0,0,0,0,0,-84
O=C(CSc1ccc2c(c1)OCCO2)NCc1ccco1,0,14µM,25µM,0,0,0
CN1CC(c2ccccc2)C2(SC(=S)N(Cc3ccco3)C2=O)C12C(=O)Nc1ccccc12 (configuration not stated),0,0,0,0,0,0
O=C(c1ccccc1)N1CCCCCC1,0,0,4.5µM,0,0,0
Cc1ccc(C(=O)N2CCN(c3cc(=O)[nH]nc3-c3ccccc3)CC2)cc1,0,15.8µM,0,0,0,0
